# Source: PubChem BioAssay (Tox21)
# Where “and” joins values, the source holds several entries; their conditions need not be identical. Equal values may be shown once. Results filed as inconclusive are left out. Entries that show only a call come without a potency. Calls of active or inactive are those of the source. Calls follow the shape of the full dose curve.
# Assay: qHTS assay to identify small molecule agonists or antagonists of the thyroid stimulating hormone receptor (TSHR) signaling pathway - wild type cell line counter screen (AID 1259384)
# Conditions: HEK293 wild type, cAMP HTRF counter-screen; series mostly up to 92.4 µM
# Excerpt: U.S. Tox21 Program National Center for Advancing Translational Sciences [NCATS] NIH Chemical Genomics Center [NCGC] U.S. Environmental Protection Agency [EPA] National Institutes of Environmental Health Sciences [NIEHS] National Toxicology Program [NTP] U.S. Food and Drug Administration [FDA] Tox21 Assay Overview: TSHR is the receptor for thyrotropin (thyroid stimulating hormone or TSH), a member of the glycoprotein hormone family. TSH is released by the anterior pituitary gland and is the main regulator of thyroid gland growth and development. Upon binding circulating thyrotropin, a G-protein signal cascade activates adenylyl cyclase and […] cAMP concentration is increased. cAMP is a key second messenger involved extensively in cellular signal transduction pathways associated with the majority of G-protein coupled receptors (GPCRs). The activation of these GPCRs by neurotransmitters, lipids, nucleotides, peptides and hormones results in the activation or the inhibition of plasma membrane-bound adenylate cyclase through heterotrimeric G-proteins. A cell-based TSHR-Hek293 assay can be used to identify TSHR agonists. To eliminate the false positive compounds identified from screening a cell-based TSHR-Hek293 cell line, cAMP assay in a wild type Hek293 cells was used as a counter screening.
# Tox21 Assay Protocol Summary: Hek293 cells (wild type) were dispensed at 800 cells/4 uL/well in 1536-well white plates using a Multidrop dispenser. After the assay plates were incubated at a 37 C/5% CO2 incubator for 18 hrs, 23 nL of compounds dissolved in DMSO, positive controls or DMSO only was transferred to the assay plate by a pin tool, followed by 1 ul medium containing Ro20-1724. After 30 min of incubation at room temperature, 2.5 ul/well of cAMP-d2 and 2.5 ul/well of anti-cAMP-cryptate were added respectively into the assay plates using a Flying Reagent Dispenser. The plates were incubated at room temperature for 1 hr. The fluorescence intensity in the plates was measured using an Envision plate reader. Each test compound was measured at 15 concentrations and in triplicates.
# Potency is read from the fitted curve at half-maximal effect.
row,SMILES,Potency
1,C[C@]12C=CC(=O)C=C1CC[C@H]1[C@@H]3C[C@@H](O)[C@](O)(C(=O)CO)[C@@]3(C)C[C@H](O)[C@@]12F,inactive
2,IC(I)I,inactive
3,CC(=O)[C@H]1CC[C@H]2[C@@H]3CC=C4C[C@@H](O)CC[C@]4(C)[C@H]3CC[C@]12C,inactive
4,OC[C@@H](O)[C@@H](O[C@@H]1O[C@H](CO)[C@H](O)[C@H](O)[C@H]1O)[C@H](O)[C@@H](O)CO,inactive
5,O=C(O)c1cc(=O)[nH]c(=O)[nH]1,inactive
6,Cc1ccc(C(C)(C)C)cc1,inactive
7,CC(=O)OC(C)C,inactive
8,C=CC(C)(O)CCC=C(C)C (stereo not given),inactive
9,OCCNCCO,inactive
10,C[C@]12CC[C@@H]3c4ccc(O)cc4CC[C@H]3[C@@H]1CC[C@@H]2O,inactive
11,NCCS(=O)(=O)O,inactive
12,CN(C)CCCN1c2ccccc2Sc2ccc(Cl)cc21,inactive
13,C[C@]12CC[C@@H]3c4ccc(O)cc4CC[C@H]3[C@@H]1CC[C@H]2O,inactive
14,C=CC(=O)OCCCC,inactive
15,CC(C)(Oc1ccc(Cl)cc1)C(=O)O,inactive
16,C=CCOC(=O)C(=C)C,inactive
17,CC1(C)OC(=O)NC1=O,inactive
18,O=Cc1ccccc1C=O,inactive
19,CC(=O)Oc1c(C)c(C)c2c(c1C)CC[C@@](C)(CCC[C@H](C)CCC[C@H](C)CCCC(C)C)O2,inactive
20,c1ccc2ncccc2c1,inactive

row,SMILES,Potency
1,C1CN(SSN2CCOCC2)CCO1,inactive
2,FC(F)(F)C(Cl)Br (stereo not given),inactive
3,CC(=O)Oc1ccc(C(c2ccc(OC(C)=O)cc2)c2ccccn2)cc1,inactive
4,NCCN,inactive
5,CN(Cc1cnc2nc(N)nc(N)c2n1)c1ccc(C(=O)N[C@@H](CCC(=O)O)C(=O)O)cc1,inactive
6,Cc1ccc(C)c(O)c1,inactive
7,CCCOCCO,inactive
8,CCOC(=O)C(C)Oc1ccc(Oc2cnc3cc(Cl)ccc3n2)cc1 (stereo not given),inactive
9,Cc1ccc(S(=O)(=O)O)cc1C,inactive
10,CCCCCCCCCCCCO,inactive
11,C[N+](C)(C)CCO,inactive
12,CC(C)=CCO,inactive
13,C=C[C@@]1(C)CC(=O)[C@]2(O)[C@@]3(C)[C@@H](O)CCC(C)(C)[C@@H]3[C@H](O)[C@H](OC(C)=O)[C@@]2(C)O1,63.6 nM (active) and 256 nM (active)
14,CC/C=C\C/C=C\C/C=C\CCCCCCCC(=O)O,inactive
15,C/C=C/C(=O)N(CC)c1ccccc1C,inactive
16,CC(C)[C@@H]1CC[C@@H](C)CC1=O,inactive
17,COc1ccc(C(=O)c2ccccc2O)c(O)c1,inactive
18,c1ccc2c(c1)ccc1cc3c(ccc4ccccc43)cc12,inactive
19,Cc1ccc(S(=O)(=O)NCl)cc1,inactive
20,Cc1ccc(/C(=C\CN2CCCC2)c2ccccn2)cc1,inactive
